Assay results reported in PubChem BioAssay (NCATS).
Inconclusive results are not listed. Where a call stands in place of a potency, no number is given. The source made the active and inactive calls. Calls follow the shape of the dose curve; as a rule, active = well fitted inhibition curve with a large enough effect; inconclusive = small, poorly fitted or top-dose-only effect; inactive = no such curve, though single readings can be large or run the other way.

assay: qHTS to identify inhibitors of the type 1 interferon - major histocompatibility complex class I in skeletal muscle: primary screen against the NCATS Mechanism Interrogation Plate v5.0 (MIPE) Libary (AID 1347411); settings: iHSKM cells + IFN-b, HiBiT-tagged MHC-I luminescence, 24 h; series mostly up to 45.8 µM; also: nearly all actives have a fitted effect of over 65% in size
From the text: Assay Submitter (PI): Travis B. Kinder Ph.D. & James Inglese Ph.D.
Assay Development and Screening Technology Laboratory (ADST)
National Center for Advancing Translational Sciences (NCATS), Rockville, MD
National Institute of Health (NIH), Bethesda, Maryland
Idiopathic inflammatory myopathies, collectively referred to as myositis, are a group of rare autoimmune diseases characterized by skeletal muscle inflammation, weakness, and usually accompanied by systemic pathologies of the skin, lungs, or vasculature. Current immunosuppressive therapies and glucocorticoids are often not curative and are accompanied by harsh side effects, especially in children with juvenile myositis. We initiated a drug repurposing and development program to identify more targeted, less toxic therapeutics to treat myositis. Although its cause is not known, muscle from a subset of patients have an abundance of the inflammatory type 1 interferon (IFN) and a down-stream product major histocompatibility complex class I (MHC class I), which are both thought to contribute to damage and weakness. We conducted quantitative high throughput screening on 6,576 compounds (4,679 unique) through a series of cell-based assays to identify those that inhibit the IFN-stimulated expression of MHC class I in muscle precursor cells (myoblasts). The compound identification and evaluation strategy utilized a primary screen with reporter-tagged MHC class I in genome-engineered myoblasts, ATP content counter screen for viability, HLA-ABC immunofluorescence secondary screen, and HLA-B RT-qPCR tertiary screen.
The primary screen utilized CRISPR/Cas9 genome-engineering of immortalized human myoblasts, C25cl48, where a pro-luminescent reporter HiBit was fused to the C-terminus of endogenous MHC class I allele HLA-B*08:01 (HLA-B HiBit myoblasts). HiBit is an 11 amino acid fragment of NanoLuc luminescent reporter (Promega Corporation), and when complexed to the larger LgBit fragment, the reconstituted enzyme produces light in the presence of furimazine substrate (Schwinn et al., 2018). Briefly, HLA-B HiBit myoblasts were plated into 1536-well plates, treated with 4.0 ng/ml human IFN-beta and 2,480 compounds from the NCATS Mechanism Interrogation Plate v5.0 (MIPE5.0) in an 11-point, 1:3 titration with a high final concentration of 46 uM. After 24 hrs of treatment, cells were assayed by Nano-Glo HiBiT Lytic Detection System (Promega) and luminescence measured by a ViewLux 1430 Ultra HTS (Perkin Elmer).
Schwinn MK, Machleidt T, Zimmerman K, Eggers CT, Dixon AS, Hurst R, Hall MP, Encell LP, Binkowski BF, Wood K V. 2018. CRISPR-Mediated Tagging of Endogenous Proteins with a Luminescent Peptide. ACS Chem Biol 13:467-474. doi:10.1021/acschembio.7b00549
PROTOCOL TABLE (as described by Inglese et al., 2007)
SEQUENCE No. (e.g., 1, 2, 3, etc.); […] (e.g., Cells, Incubation, Reagent, etc.); VALUE; DESCRIPTION
1a; Cells; 5 uL; Use a Multidrop Combi (Thermo Scientific) to seed 300 cells/well into 24 Greiner 1536 well white/solid bottom, high base, TC plates in 5 ul/well of iHSKM growth medium (GM) without dexamethasone into columns 1+2. Add metal lids with gas-exchange holes
1b; Cells; 5 uL; Use a Multidrop Combi (Thermo Scientific) to seed 300 cells/well into 24 Greiner 1536 well white/solid bottom, high base, TC plates in 5 ul/well of iHSKM GM without dexamethasone + 4 ng/ml IFN-b into columns 3 - 48. Add metal lids with gas-exchange holes
2; Incubate; 1 hr; Incubate at 37 C, 5% CO2, 95% RH
3; Compounds; 23 nl; Use Pin Tool (Wako) to transfer DMSO control, ruxolitinib IFN-b inhibitor control [High Concentration = 80 uM final, 16-pt, 1:2 in duplicate], and library compounds in DMSO
4; Incubate; 24 hrs; Incubate at 37 C, 5% CO2, 95% RH
5; Dispense; 2.5 ul; Use BioRAPTR FRD (Beckman Coulter) to add HiBit lytic reagent
6; Incubate; 10 min; Incubate in the dark at ambient temperature for lysis
7; Detector; 5 sec; Measure luminescence with ViewLux 1430 Ultra HTS (Perkin Elmer). […]
Potency is read from the fitted curve at half-maximal effect.

**Q.** For `Cc1nnc(C(=O)NC(C)(C)c2nc(C(=O)NCc3ccc(F)cc3)c(O)c(=O)n2C)o1`, which Potency is on record?
**A.** inactive

**Q.** For `CN(C)CCc1c[nH]c2ccc(CS(=O)(=O)N3CCCC3)cc12`, which Potency is on record?
**A.** inactive

**Q.** For `C[C@@H](CN1CC(=O)NC(=O)C1)N1CC(=O)NC(=O)C1`, which Potency is on record?
**A.** inactive

**Q.** For `CNC1CCCN(c2c(F)cc3c(=O)c(C(=O)O)cn(C4CC4)c3c2OC)C1` (stereo not given), which Potency is on record?
**A.** inactive

**Q.** With `CCOC(=O)[C@H](CCc1ccccc1)N[C@H]1CS[C@H](c2cccs2)CN(CC(=O)O)C1=O` as the molecule, how does the Potency read?
**A.** inactive

**Q.** With `CNNCc1ccc(C(=O)NC(C)C)cc1` as the molecule, how does the Potency read?
**A.** inactive

**Q.** For `COC(c1ccccc1)(c1ccccc1)[C@H](Oc1nc(C)cc(C)n1)C(=O)O`, which Potency is on record?
**A.** inactive

**Q.** Which Potency does the source give for `OC(Cn1cncn1)(Cn1cncn1)c1ccc(F)cc1F` here?
**A.** inactive

**Q.** With `O=S(=O)(c1cccc2cnccc12)N1CCCNCC1` as the molecule, how does the Potency read?
**A.** inactive

**Q.** For `CCCOc1ccc(C(=O)OCCN(CC)CC)cc1N`, which Potency is on record?
**A.** inactive

**Q.** Which Potency does the source give for `C#CCN[C@@H]1CCc2ccccc21` here?
**A.** inactive

**Q.** Which Potency does the source give for `CC(C(=O)O)c1ccc2c(c1)CC(=O)c1ccccc1S2` (stereo not given) here?
**A.** inactive

**Q.** For `CC[C@H](NC(C)C)[C@H](O)c1ccc(O)c2[nH]c(=O)ccc12`, which Potency is on record?
**A.** inactive

**Q.** Which Potency does the source give for `CCCc1nc(C)c2c(=O)[nH]c(-c3cc(S(=O)(=O)N4CCN(CC)CC4)ccc3OCC)nn12` here?
**A.** inactive

**Q.** Which Potency does the source give for `CCCN[C@H]1CCc2nc(N)sc2C1` here?
**A.** inactive

**Q.** With `CCn1cc(C(=O)O)c(=O)c2cc(F)c(N3CCNCC3)cc21` as the molecule, how does the Potency read?
**A.** inactive

**Q.** Which Potency does the source give for `COc1ncnc(NS(=O)(=O)c2ccc(N)cc2)c1OC` here?
**A.** inactive

**Q.** For `O=c1oc2c(O)c(O)cc3c(=O)oc4c(O)c(O)cc1c4c23`, which Potency is on record?
**A.** inactive

**Q.** With `O=C(O)c1cc(=O)[nH]c(=O)[nH]1` as the molecule, how does the Potency read?
**A.** inactive

**Q.** For `Cn1c(=O)c2c(ncn2CC(O)CO)n(C)c1=O` (stereo not given), which Potency is on record?
**A.** inactive

**Q.** Which Potency does the source give for `CC1=NN(c2ccccc2)C(=O)C1` here?
**A.** inactive

**Q.** For `NC(=O)c1ccc2[nH]ccc2c1`, which Potency is on record?
**A.** inactive

**Q.** Which Potency does the source give for `CC(C)(Sc1cc(C(C)(C)C)c(O)c(C(C)(C)C)c1)Sc1cc(C(C)(C)C)c(O)c(C(C)(C)C)c1` here?
**A.** inactive

**Q.** For `O=S(=O)(O)CCS`, which Potency is on record?
**A.** inactive

**Q.** Which Potency does the source give for `O=NN(CCCl)C(=O)NC1CCCCC1` here?
**A.** inactive

**Q.** With `C[C@]12C=CC(=O)C=C1CC[C@@H]1[C@@H]2C(=O)C[C@@]2(C)[C@H]1CC[C@]2(O)C(=O)CO` as the molecule, how does the Potency read?
**A.** inactive

**Q.** Which Potency does the source give for `CCc1cc(C(N)=S)ccn1` here?
**A.** inactive

**Q.** For `NNC(=O)c1ccncc1`, which Potency is on record?
**A.** inactive

**Q.** For `O=C(NCC1CN(c2ccc(N3CCOCC3=O)cc2)C(=O)O1)c1ccc(Cl)s1` (stereo not given), which Potency is on record?
**A.** inactive

**Q.** With `CCC(C)(C)c1ccc(CC(C)CN2C[C@@H](C)O[C@@H](C)C2)cc1` (stereo not given in full) as the molecule, how does the Potency read?
**A.** inactive

**Q.** With `CCOC(=O)[C@H](CCc1ccccc1)N[C@H]1CCc2ccccc2N(CC(=O)O)C1=O` as the molecule, how does the Potency read?
**A.** inactive

**Q.** Which Potency does the source give for `CNC(=O)c1cc(Oc2ccc(NC(=O)Nc3ccc(Cl)c(C(F)(F)F)c3)cc2)ccn1` here?
**A.** 16.5 µM (active)

**Q.** Which Potency does the source give for `CCOc1cc(N)c(Cl)cc1C(=O)NCC1CN(Cc2ccc(F)cc2)CCO1` (stereo not given) here?
**A.** inactive

**Q.** For `CCCCS(=N)(=O)CCC(N)C(=O)O` (stereo not given), which Potency is on record?
**A.** inactive

**Q.** With `Nc1nc(=S)c2[nH]cnc2[nH]1` as the molecule, how does the Potency read?
**A.** inactive

**Q.** With `COc1ccc(C(=O)CC(=O)c2ccc(C(C)(C)C)cc2)cc1` as the molecule, how does the Potency read?
**A.** inactive

**Q.** For `Cc1nnc(NS(=O)(=O)c2ccc(N)cc2)s1`, which Potency is on record?
**A.** inactive

**Q.** For `Nc1nc(N)c2nc(CNc3ccc(C(=O)NC(CCC(=O)O)C(=O)O)cc3)cnc2n1` (stereo not given), which Potency is on record?
**A.** inactive

**Q.** For `CCOC(=O)c1ccc(OC(=O)CCCCCN=C(N)N)cc1`, which Potency is on record?
**A.** inactive

**Q.** With `CC(C)Cn1cnc2c(N)nc3ccccc3c21` as the molecule, how does the Potency read?
**A.** inactive
